TDP1 cell CPT = qHTS for Inhibitors of human tyrosyl-DNA phosphodiesterase 1 (TDP1): qHTS in cells in presence of CPT | actives 12% (n = 420,000) | Potency, µM (series often up to 46.2 µM), inactives show top-dose activity change, negative = growth inhibition, hits mostly inhibitors | chicken DT40 Tdp1-/-;hTDP1 cells + 20 nM CPT, ATP luminescence, 48 h; note: % is set by controls: 0 for no effect and ±100 for the full control effect; nearly all actives have a fitted effect of over 55% in size
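Chicken DT40 Tdp1-/- cells stably complemented with human TDP1 were seeded at 400 cells/well in medium containing 20 nM camptothecin, exposed to pin-transferred compounds, and grown at 37 °C for at least 48 hr. Viability was read as ATP luminescence.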
HT1080 IDH1KD tx = qHTS for induction of synthetic lethality in tumor cells producing 2HG: qHTS for the HT-1080-IDH1KD cell line; HT-1080 IDH1 knockdown viability, ATP luminescence, 48 h; Potency, µM (series often up to 46.1 µM), inactives show top-dose activity, negative = toxicity, actives largely listed as cytotoxic; actives 2% (n = 360,000); AID 686971, 2013;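 note: 0% = DMSO wells and -100% = cell-free medium wells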
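Viability of IDH1-knockdown HT-1080 fibrosarcoma cells was assessed by CellTiter-Glo after 48 h at 37 °C with titrated compound; concentration-effect curves were classified by fit quality and response size.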
TGFb SMAD3 inh = qHTS for Inhibitors of TGF-b; actives 1.2% (n = 410,000); Potency, µM (highest dose often 46.1 µM), without a hit: at the top dose activity, negative = inhibition, hits mostly inhibitors; HepG2 CAGA-GFP TGF-b/SMAD3 reporter, GFP fluorescence, 18 h; TGF-beta stimulated, 500 pg/mL final; AID 588855, 2011; note: % is set by controls: 0 for no effect and ±100 for the full control effect; nearly all actives have a fitted effect of over 65% in size
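HEPG2 CAGA-GFP, 1000 cells/well; 2 h settle, 37 C; cpd via pin tool; TGF-b 500 pg/mL final; 18 h, 37 C; GFP imaging ex488/em500-530; %Activity normalised to -TGF-b and +DMSO controls; CRC fit, curve class.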
HT1080-NT tox = qHTS for induction of synthetic lethality in tumor cells producing 2HG: qHTS for the HT-1080-NT fibrosarcoma cell line; HT-1080-NT fibrosarcoma viability, CellTiter-Glo ATP luminescence, 48 h; Potency, µM (series often up to 46.1 µM), without a hit: top-dose activity, negative = less viability, most hits filed as cytotoxic; actives 1.6% (n = 360,000);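 note: NT is the 2HG producing partner of a matched IDH1 knockdown line; 0% = DMSO-treated cells and -100% = media-only wells without cells; nearly all actives have a fitted effect of over 55% in size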
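Viability by CellTiter-Glo luminescence after 48 h compound exposure at 37C of HT-1080-NT cells (750/well, RPMI, 5% FBS). % activity scaled between DMSO wells and medium-only wells, then curve-fitted and categorized by curve class.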
HepG2 viability = qHTS for Inhibitors of TGF-b: Cytotox Counterscreen; HepG2 CAGA-GFP viability, ATP luminescence, 18 h; Potency, µM (highest dose often 46.1 µM), for the others: top-dose activity change, negative = cytotoxicity, usual class: cytotoxic; actives 0.76% (n = 410,000); AID 588856, 2011
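HepG2 CAGA-GFP cells (1000/well, DMEM with 1% FBS) received compound, then TGF-beta at 500 pg/mL final, and were incubated 18 hours at 37 degrees C. Viability was read by CellTiter-Glo luminescence. Media-only wells were set as complete cell-killing and DMSO as no toxicity.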
DT40 TDP1 no CPT = qHTS for Inhibitors of human tyrosyl-DNA phosphodiesterase 1 (TDP1): qHTS in cells in absence of CPT | DT40 Tdp1-/- hTDP1 cells, no CPT, ATP luminescence, 48 h | Potency, µM (doses to about 46.2 µM), inactives show at the highest dose activity change, negative = growth inhibition, hits mostly inhibitors | actives 15% (n = 420,000) | AID 686978, 2013; note: % is set by controls: 0 for no effect and ±100 for the full control effect; nearly all actives have a fitted effect of over 55% in size
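Stably hTDP1-transfected Tdp1-null chicken DT40 cells were treated with library compounds minus camptothecin and grown for at least 48 hr at 37 °C, after which cellular ATP was quantified by luminescence.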
Starred values were filed as active, the others as inactive; ? = inconclusive; . = no result shown; [ ] = remark or other dose. An excerpt weighted towards active compounds, which were near 17% of everything screened. Calls come from the whole dose curve; as a rule, active = well fitted curve in the direction sought with a large enough effect; inconclusive = small, poorly fitted or top-dose-only effect, or another doubt; inactive = no such curve, though single readings can be large; an effect the other way counts as inactive or inconclusive. Potency is the fitted concentration of half-maximal effect.

SMILES	TDP1 cell CPT	HT1080 IDH1KD tx	TGFb SMAD3 inh	HT1080-NT tox	HepG2 viability	DT40 TDP1 no CPT
O=C(NCc1cccs1)c1ccc(CSc2nc3ccncc3n2Cc2cccc(F)c2)cc1	?	.	?	.	-32%	21µM*
COc1cccc(CC2(CO)CCCN(Cc3ccc(OC)c(C)c3OC)C2)c1 (stereo not drawn)	18µM*	-10%	?	-13%	-47%	16µM*
CCN(C(=O)c1ccc(Cl)cc1[N+](=O)[O-])c1ccccc1C	16µM*	3%	5%	-2%	2%	15µM*
CSc1ccccc1C(=O)C1CCCN(C(=O)c2cccc(Cn3cccn3)c2)C1 (stereo not drawn)	?	-9%	1%	-19%	-36%	?
Cc1cccc(C)c1NC(=O)C(c1ccccc1F)n1c(=O)c(-c2ccccc2)nc2ccccc21 (stereo not drawn)	?	-13%	.	-17%	.	21µM*
Cc1c(Cl)cccc1-n1c(SCC(=O)NCc2cccs2)nnc1-c1ccncc1	-15%	1%	0%	8%	2%	?
CCn1cc(C(=O)NC(C)c2ccccc2)c(=O)c2cc(S(=O)(=O)N3CCc4ccccc4C3)ccc21 (stereo not drawn)	?	.	?	.	-15%	16µM*
CCOc1ccc(C(=O)N/N=C/c2cccc3cccnc23)cc1	10µM*	?	?	?	-27%	9.2µM*
CC1(C)COC(c2cc([N+](=O)[O-])ccc2Cl)=N1	-1%	1%[9.24 µM]	31%	6%	-5%	3%
CCc1ccccc1NS(=O)(=O)c1ccc(OC)c2ncccc12	18µM*	0%	?	-5%	-3%	10µM*
COc1ccc(-c2noc(-c3ccccc3-c3ccccc3)n2)cc1OC	?	-3%	-7%	-3%	-1%	26µM*
COc1ccc(OC)c(NC(=O)Cc2csc(NC(=O)Nc3ccccc3OC)n2)c1	?	-13%	-24%	-4%	-36%	21µM*
Cc1ccc(Sc2nc3ccc(C)cn3c(=O)c2/C=N/O)cc1	-16%	1%	-16%	0%	-5%	?
COc1ccc(NS(=O)(=O)c2ccc3[nH]c4c(c3c2)CCCC4)cc1Cl	?	.	?	.	-109%	?
COc1ccc(-c2cc3ccccc3nc2N)cc1OC	18µM*	-1%	-9%	1%	-27%	21µM*
CC(C)n1cc(CN2CCC(C(=O)Nc3ccc(Oc4ccccc4F)cc3)CC2)cn1	?	21µM*	?	?	-42%	?
CCCN(CC(=O)Nc1ccc(C(N)=O)cc1)CC(=O)Nc1ccc(F)c(F)c1F	11%	-2%	-1%	11%	-2%	-2%
Cc1cc2cc(CN(Cc3nnnn3C3CCCCC3)CC3CCCO3)c(=O)[nH]c2cc1C (stereo not drawn)	?	3%	-26%	5%	-10%	?
CCOc1ccc(NC(=O)CN(C)C(=O)c2cccc3ccccc23)cc1OCC	-2%	1%	-3%	-2%	-18%	?
CC1CN2C(c3ccc([N+](=O)[O-])cc3)=CSC2=N1 (stereo not drawn)	5%	7%	-19%	-2%	6%	-7%
Cn1nnnc1SC1CC(=O)N(c2ccccc2)C1=O (stereo not drawn)	2.6µM*	-11%	-12%	2%	14%	3.3µM*
Brc1ccc(-c2csc(NNC3=NCCCCC3)n2)cc1	?	-2%	-17%	-7%	-22%	?
O=C(NCc1nc2ccccc2[nH]1)C1=C[C@H](C2CCCCC2)C[C@H](OCCCCO)O1	23µM*	0%	-12%	5%	1%	16µM*
C=CC[C@@H](CC(=O)N[C@@H](CO)Cc1ccccc1)C(=O)NC[C@@H](OC(=O)[C@@H](CC=C)CC(=O)OC(C)(C)C)c1ccccc1	21µM*	-6%	-9%	-2%	-14%	?
COc1ccccc1CCNC(=O)Cn1ccc2cc(S(=O)(=O)N3CCC(C)CC3)ccc21	?	-4%	-27%	-18%	5%	?
SMILES	TDP1 cell CPT	HT1080 IDH1KD tx	TGFb SMAD3 inh	HT1080-NT tox	HepG2 viability	DT40 TDP1 no CPT
O=C(Cc1ccccc1F)Nc1cccc(S(=O)(=O)N2CCOCC2)c1	5%	12%	3%	4%	-1%	-24%
CN(c1ccccc1)S(=O)(=O)c1cccc(NC(=O)c2ccc(=O)[nH]c2)c1	?	-1%	2%	-1%	-8%	?
CC(C)(C)NC(=O)COC(=O)c1ccc(Cl)cc1O	-2%	-1%	0%	0%	-7%	-4%
COc1cc(C(=O)Nc2nc(OC)c(-c3ccccc3)c(OC)n2)cc(OC)c1OC	?	?	-3%	?	-5%	18µM*
Cc1cccc(NC(=O)c2cc3c(=O)n(Cc4cccnc4)ccc3nc2C)c1	-22%	.	-5%	.	-2%	?
COc1ccc(-c2[nH]nc3oc(=O)c(CCO)c(C)c23)cc1	13%	1%	-26%	-2%	-15%	-19%
O=C(Nc1ccc(Cl)cn1)c1cccc2ccccc12	5.2µM*	12µM*	0%	?	2%	5.8µM*
CCOC(=O)C1=CCN(S(=O)(=O)c2ccc(C)cc2)C1c1cccc(F)c1 (stereo not drawn)	?	-5%	?	-2%	-25%	23µM*
O=C1OC(c2ccc(F)cc2)=N/C1=C\c1ccc(Br)o1	?	17%	21%	5%	-1%	13µM*
CCc1ccc(NC(=O)c2ccc(CN3C(=O)C(C)=C(c4ccc(C)cc4)S3(=O)=O)cc2)cc1	?	.	0%	.	-7%	10µM*
Cc1cccc(CNC(=O)c2ccc(-c3nc(CS(=O)(=O)c4ccccc4)c(C)o3)cc2)c1	-28%	.	-4%	.	-69%	?
CCOc1ccc2nc(SCC(=O)c3ccccc3)sc2c1	-12%	?	-10%	-5%	0%	?
O=C(CN1C(=O)CCc2cc(S(=O)(=O)N3CCOCC3)ccc21)Nc1cccc(Cl)c1	-28%	.	-18%	.	1%	4%

Screening data: PubChem, National Center for Advancing Translational Sciences (NCATS)
